Data from PubChem BioAssay AID1259318 (Sanford-Burnham Center for Chemical Genomics, 2017).
The whole screen tested about 370,000 compounds, of which about 3,000 (0.81%) were called active.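 Rule for the calls: active = activity above about 14% (limit read from the data; passing the limit was not always enough); inactive = the rest.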 The list comes from a sample in which actives are over-represented; it also holds similar structures and randomly drawn compounds.

target: Nuclear receptor subfamily 1 group D member 1 (Homo sapiens) (UniProt P20393); test: Rev-erbα–DNA interaction modulation – biochemical, FITC-DNA, fluorescence polarization, uHTS, primary screen (AID 1259318); conditions: Rev-erbα–FITC-DNA binding, 90 min, at 10 µM, stronger effect = higher value;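 note: 0% = DMSO wells with 35 nM protein and 100% = DMSO wells with 750 nM protein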
Sequence (P20393 whole entry, looked up): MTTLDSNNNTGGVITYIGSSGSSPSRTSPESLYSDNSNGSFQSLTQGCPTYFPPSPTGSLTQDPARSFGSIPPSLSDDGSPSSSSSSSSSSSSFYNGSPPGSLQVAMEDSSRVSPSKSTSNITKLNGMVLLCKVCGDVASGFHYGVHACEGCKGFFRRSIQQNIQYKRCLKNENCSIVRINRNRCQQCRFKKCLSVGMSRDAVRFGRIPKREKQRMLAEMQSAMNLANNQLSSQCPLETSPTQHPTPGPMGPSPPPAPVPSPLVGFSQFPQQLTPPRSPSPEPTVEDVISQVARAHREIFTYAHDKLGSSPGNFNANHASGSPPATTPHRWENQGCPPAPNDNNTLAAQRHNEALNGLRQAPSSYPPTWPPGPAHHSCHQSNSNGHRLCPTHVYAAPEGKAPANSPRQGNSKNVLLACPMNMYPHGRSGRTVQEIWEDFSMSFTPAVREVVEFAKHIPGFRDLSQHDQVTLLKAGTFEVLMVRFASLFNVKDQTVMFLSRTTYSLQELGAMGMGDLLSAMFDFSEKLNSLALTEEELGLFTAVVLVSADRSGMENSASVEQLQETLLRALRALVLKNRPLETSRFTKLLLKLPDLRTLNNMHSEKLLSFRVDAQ

| Compound | activity |
| --- | --- |
| CN(C(N)=NC(=O)/C=C/c1ccccc1)C(C#Cc1ccccc1)Cc1ccccc1 (centres undefined) | -4.88% (inactive) |
| O=C(CS(=O)(=O)c1cn(Cc2cccc(F)c2)c2ccccc12)N1CCCCC1 | -9.9% (inactive) |
| COc1ccc(/C=C2\SC(=S)N(CCCC(=O)NC3CCCC3)C2=O)cc1OC | 40.1% (active) |
| C/C(=N\NC(N)=S)c1ccncc1 | 0.98% (inactive) |
| COCCCNc1nc2c(-c3cccc(C(F)(F)F)c3)nnn2c2ccccc12 | 15.6% (inactive) |
| CCCCCCCCCOC1OC(CO)C(O)C(O)C1NC(C)=O (centres undefined) | 1.37% (inactive) |
| C=CCN1C(=O)[C@@H](CC(=O)NCC2CCCCC2)[C@]2(C(=O)OC)CCCCC=C12 | 8.08% (inactive) |
| CC(=O)C1(C(=O)Nc2nccs2)CC(c2ccccc2C(F)(F)F)=NO1 (centres undefined) | 2.17% (inactive) |
| COC(=O)Cn1c(=NC(=O)c2cc(OC)c(OC)c(OC)c2)sc2cc(OC)ccc21 | 23.3% (active) |
| CCCc1nc2c(C)cc(-c3nc4ccccc4n3C)cc2n1Cc1ccc(-c2ccccc2C(=O)O)cc1 | 3.42% (inactive) |
| CS(=O)(=O)c1ccc(Cl)c(NC(=O)COC(=O)c2ncc(Cl)c(Cl)c2Cl)c1 | -0.27% (inactive) |
| Cc1cc(NC(=O)CSc2nc(=O)cc(N)n2-c2ccc(F)cc2)no1 | -4.08% (inactive) |
| c1ccc2c(c1)nnn2-c1ccncc1 | 1.17% (inactive) |
| CCOC(=O)N1CCN(c2cc(C)c([N+](=O)[O-])cc2F)CC1 | -1.95% (inactive) |
| Cc1ccc(CNCc2ccc3c(c2)OCO3)c(C)c1 | -1.18% (inactive) |
| COC(=O)[C@@]12C[C@@H](CC(=O)NCCCCc3ccccc3)C(=O)N(CCc3ccc(OC)c(OC)c3)C1=CCC(C)(C)C2 | 0.11% (inactive) |
| Cc1c(-c2ccccc2)nc(N)c(C#N)c1-c1cccs1 | 29.3% (active) |
| Cn1c(=NC(=O)c2ccc3c(c2)OCCO3)sc2cc(S(C)(=O)=O)ccc21 | 22.9% (active) |
| COCCCNc1nc2ccccc2nc1NS(=O)(=O)c1ccc(F)cc1 | -2.18% (inactive) |
| COC(=O)c1ccc(N2CCOCC2)c(NC(=O)c2ccc(Br)o2)c1 | -3.88% (inactive) |
| CCOc1cccc(NC(=O)Cn2nc(-c3ccc4c(c3)OCCO4)ccc2=O)c1 | 52.4% (active) |
| CC(=O)c1c(N)n(C)c(=O)n(C)c1=O | 5.4% (inactive) |
| C/C(=N\NC(=O)c1cc2c(s1)CCC(C)C2)c1cccnc1 (centres undefined) | -5.04% (inactive) |
| Cc1cc(NCc2cccnc2)no1 | 2.81% (inactive) |
| COc1ccc(S(=O)(=O)N2CCN(c3cnccn3)CC2)cc1 | 0.63% (inactive) |
| COC(=O)c1ccccc1N=Nc1c(C)[nH][nH]c1=O | 3.84% (inactive) |
| Cn1cnc([N+](=O)[O-])c1Sc1n[nH]c(N)n1 | -0.66% (inactive) |

| Compound | activity |
| --- | --- |
| FCOC(C(F)(F)F)C(F)(F)F | 2.75% (inactive) |
| Cc1ccc(C(=O)NC(C)C(c2cccs2)N2CCOCC2)cc1C (centres undefined) | -7% (inactive) |
| CCOc1cccc(C(=O)Nc2nnc(-c3cccs3)s2)c1 | 23.2% (active) |
| Cc1cc(C)c(C(=O)CSc2nc(C)cc(=O)[nH]2)c(C)c1 | -1.57% (inactive) |
| C=C(C)C1CC=C(C)/C(=N/NC(=O)CCCNc2cccc(C)c2)C1 (centres undefined) | -3.69% (inactive) |
| CCOC(=O)c1c(C)oc2cc(Br)c(OCC(N)=O)cc12 | 27.8% (active) |
| CC(C)OCCCNC(=O)CN1C(=O)/C(=C/c2ccccc2F)Oc2ccccc21 | 25% (active) |
| COC(=O)Nc1nc2ccc(C(=O)C3CC3)cc2[nH]1 | -10.6% (inactive) |
| O=C(CCc1nnc2ccc(NCc3ccccc3Cl)nn12)NCC1CCN(C2CCCC2)C1 (centres undefined) | -21.6% (inactive) |
| C#CCN(N(C)c1ncc(C(F)(F)F)cc1Cl)S(=O)(=O)c1ccc2ccccc2c1 | 7.14% (inactive) |
| CCCn1c(SCC(=O)Nc2cccc(C(=O)OCC)c2)nnc1-c1ccoc1C | -3.66% (inactive) |
| COc1cc(OC)cc(-c2nc(=S)n3ccsc3n2)c1 | 14.2% (active) |
| CCC(=O)Nc1ccc2c(c1)C(=O)N(C)[C@@H]1CC[C@@H](CC(=O)NCCc3ccccc3)O[C@H]1CO2 | 15.2% (inactive) |
| CCCS(=O)(=O)NC(=O)C1(C)CCCN(C(=O)c2cccs2)C1 (centres undefined) | -2.98% (inactive) |
| COc1cc(C(=O)N2CCOCC2)cc(OC)c1OC | -1.7% (inactive) |
| CC(=O)c1c(C)[nH]c(C(=O)OCC(=O)NCCC(C)C)c1C | 4.11% (inactive) |
| Cc1ccc(S(=O)(=O)NCC(=O)N2CCN(c3ccccn3)CC2)cc1 | -1.9% (inactive) |
| CC(C)(C)CC(C)(C)NCC(O)COCCOc1ccc(Br)cc1 (centres undefined) | -2.77% (inactive) |
| O=C(NCc1ccc2c(c1)OCO2)c1c(O)nc2sccn2c1=O | -1.37% (inactive) |
| Cc1cccc(C)c1NC(=O)CSc1nc2c([nH]1)c(=O)n(C)c(=O)n2C | 3.98% (inactive) |
| COCCCNC(=O)Cn1cc(/C=C(\C#N)C(=O)N2CCN(c3ccccc3)CC2)c2ccccc21 | 1.28% (inactive) |
| O=C(COc1ccc(Cl)cc1)N1CCN(S(=O)(=O)c2ccc(Cl)cc2)CC1 | -0.97% (inactive) |
| O=S(=O)(c1ccccc1)N1CCC(c2nc3ccccc3o2)CC1 | -9.25% (inactive) |
| O=C(c1cccc(Br)c1)N1CCN(C2=NS(=O)(=O)c3ccccc32)CC1 | 1% (inactive) |
| O=C(NC1CC1)C(Cc1ccccc1)NS(=O)(=O)c1ccccc1F (centres undefined) | 3.33% (inactive) |
| CCCOc1cc(C)c(S(=O)(=O)n2nnc3ccccc32)cc1C | -0.13% (inactive) |
| COc1cccc(CNC(=O)[C@H]2CCCN2C(=O)[C@H]2CCCN2C(=O)C2CCCCC2)c1 | 4.65% (inactive) |
